Screening data as filed in PubChem BioAssay.
Compounds with a hit are over-represented: about 12% of the library has one in this group of screens.
Sm TGR inh: blocks Schistosoma mansoni thioredoxin glutathione reductase. AID 485364. purified TGR, DTNB reduction, TNB absorbance 405 nm. 360,000 tested, 3% active. Potency, µM (top dose mostly 114 µM), for inactives: at the highest dose activity change, negative = inhibition, actives largely listed as inhibitors; active = well fitted inhibition curve with a large enough effect; inconclusive = small, poorly fitted or top-dose-only effect; inactive = no such curve, though single readings can be large or run the other way; note: potency is the fitted concentration of half-maximal effect; % is set by controls: 0 for no effect and ±100 for the full control effect; nearly all actives have a fitted effect of over 60% in size
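Kinetic colorimetric format: TGR-catalysed, NADPH-driven DTNB reduction monitored via TNB absorbance. Enzyme dispensed at 20 nM; compound exposure 15 min at room temperature before reaction start.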
CHX counter: counter-screen for Shiga toxin inhibitors: cycloheximide protein synthesis inhibition | cell reporter, cycloheximide protein synthesis inhibition counterscreen | max response, % | 300,000 tested, 12% active; in the data active = max response mostly above about 13%, no sharp cut-off; inactive = mostly below about 14%; note: read at 38.3 µM for the half of the compounds with a filed dose; 0% is about no effect
FMDV inh: antivirals against foot and mouth disease virus; Potency, µM (series often up to 57.9 µM), inactives show at the top dose activity change, negative = inhibition, actives largely listed as inhibitors; 410,000 tested, 1.2% active; AID 1159524; FMDV antiviral cell-based qHTS; calls by dose curve; tested in HEK293T cells; note: read-out not given here; potency is the fitted concentration of half-maximal effect; % is set by controls: 0 for no effect and ±100 for the full control effect; nearly all actives have a fitted effect of over 45% in size
Shiga toxin inh: blocks Shiga toxin action in Vero cells; 290,000 tested, 9.2% active; inhibition, % at 38.7 µM; Vero cells, Shiga toxin protein synthesis inhibition reporter; in the data active = inhibition mostly above about 28%, no sharp cut-off; inactive = mostly below about 43%; note: 0% is about no effect
* = called active by the depositor; ? = inconclusive; nt = not tested or not shown; + = active, no number; [ ] = dose if it differs, or a comment.

SMILES	Sm TGR inh	CHX counter	FMDV inh	Shiga toxin inh
O=C1c2ccccc2CN1CCSC(=S)N1CCOCC1	-11%	74*	10%	81*
Cc1cccc(-n2ncc3c(NC4CCCC4)ncnc32)c1	8%	nt	9%	nt
COc1cccc(Nc2cc(C)nc3nc(C)nn23)c1	1%	-2	4%	-11
COc1ccc(C(=O)Nc2ccc3oc(-c4cccnc4)nc3c2)cc1	-16%	nt	-15%	nt
COc1ccc(CNC(=O)COC(=O)/C=C/c2ccco2)cc1	35µM*	-3	19%	-2
CN(C)c1ccc(NC(=O)c2cccc(C(=O)Nc3ccc(N(C)C)cc3)n2)cc1	-14%	49*	?	+
CCC(C)NC(=O)CCCc1nnc2n(CC(C)C)c(=O)c3sccc3n12 (centres undefined)	0%	nt	-3%	nt
Nc1cc(=O)[nH]c(SCC(=O)Nc2cc(S(=O)(=O)N3CCCCCC3)ccc2Cl)n1	nt	nt	0%	nt
CC(C)c1ccc(O)c(NC(=O)c2cncc(Br)c2)c1	-20%	19*	17%	36*
Oc1[nH]c2ccccc2c1/C=N/c1nccs1	-26%	28*	34%	51
C[C@@H]1NC(=O)N[C@@H]1CCCCCC(=O)O	nt	nt	-22%	nt
COc1ccc(N2CC(C(=O)Nc3nnc(SCc4ccccn4)s3)CC2=O)cc1 (centres undefined)	-10%	20*	-13%	-2
CCOc1cc2c(cc1OCC)C(CC(=O)O)N(C(=O)Nc1ccc(Br)c(C)c1)CC2 (centres undefined)	-2%	nt	16%	nt
O=C(COC(=O)c1cccs1)Nc1ccc(F)c(F)c1	5%	nt	6%	nt
COc1ccc2c(Sc3ccccc3)c(C(=O)N3CCC(C)CC3)[nH]c2c1	-5%	nt	98%	nt
COc1ccc(C2CC(c3ccc4ccccc4c3OC(C)=O)=NN2C(C)=O)cc1 (centres undefined)	3%	25*	20%	60*
CCOc1ccc(OCC)c(NC(=O)CCC(=O)N2CCOc3ccccc32)c1	0%	nt	-2%	nt
Cc1ccc(C)c(NC(=O)Cn2c(=O)n(CC3CCCO3)c(=O)c3ccccc32)c1 (centres undefined)	3%	nt	-25%	nt
O=C(CSc1nc(-c2ccc(Cl)cc2)cs1)Nc1cccc([N+](=O)[O-])c1	0%	38*	5%	54*
COCCNC(=O)CCCN1C(=O)CCn2nc(-c3cccn3C)cc21	?	nt	0%	nt
CC(Oc1ccc(Cl)cc1Cl)c1nc(-c2ccc(NC(=O)c3cccnc3)cc2)no1 (centres undefined)	-4%	-2	28µM*	-5
Cc1cc(C)cc(N(C(=O)Cn2nnc3ccccc32)C(C(=O)NCc2ccco2)c2ccncc2)c1 (centres undefined)	35µM*	11	11%	34
O=C(Nc1cccc(Cl)c1)c1ccc2nc(Cc3ccccc3)oc2c1	11%	nt	-10%	nt
C=CCN1CN(S(=O)(=O)c2cccc(Cl)c2)c2nc3ccccc3nc21	-24%	20*	-6%	16
CC(Cc1ccccc1)C(=O)Nc1ccc(Br)cc1 (centres undefined)	12%	36*	35%	100*
SMILES	Sm TGR inh	CHX counter	FMDV inh	Shiga toxin inh
COc1cccc(C(=O)Nc2ccncc2)c1OC	-23%	1	-21%	nt
Cc1ccc(CNC(=O)CN2CCN(Cc3ccc(F)cc3)C2=O)cc1	-2%	nt	6%	nt
CC(Oc1ccccc1)C(=O)Nc1ccc(C(=O)OCc2cc(=O)n3nc(C4CC4)sc3n2)cc1 (centres undefined)	-2%	nt	28µM*	nt
Cc1ccc(C)c(N(C(=O)Cn2nnc3ccccc32)C(C(=O)NCc2ccco2)c2ccncc2)c1 (centres undefined)	-31%	-5	15%	-27
c1ccc(N2CCN(c3nc(NCc4ccco4)c4ccccc4n3)CC2)cc1	-28%	10	28µM*	26
COc1cccc(C(c2sc3nc(-c4ccco4)nn3c2O)N2CCC(O)CC2)c1 (centres undefined)	2%	nt	-3%	nt
O=C1c2ccccc2CCC1C(O)c1ccccn1 (centres undefined)	-11%	39*	40%	46
CC(=O)C1=C(C)NC(SCC(=O)c2ccc(F)cc2)=C(C#N)C1c1ccco1 (centres undefined)	-8%[11.4 µM]	4	nt	5
CN1CCN(Cc2cc(C(C)(C)C)c(O)c(C(C)(C)C)c2)CC1	3.5µM*	-5	-15%	-10
O=C(NCCc1ccccc1)c1ccc2c(c1)OCO2	3%	-1	7.9µM*	-3
C=C(C)CSc1nc2sc3c(c2c(=O)n1-c1ccccc1)CCC(C)C3 (centres undefined)	48%	nt	-19%	nt
Cc1ccc(Nc2nnc(SCC(=O)Nc3cccc(S(=O)(=O)N4CCCCC4)c3)s2)cc1	-3%	53*	-29%	5
CCn1c(SCC(=O)c2cccs2)nnc1-c1ccco1	45µM*	39*	58%	87*
CC(C)C[C@H]1C(=O)N2CCC[C@H]2[C@]2(O)O[C@](NC(=O)[C@@H]3C=C4c5cccc6[nH]c(Br)c(c56)CC4N(C)C3)(C(C)C)C(=O)N12 (some centres undefined)	-28%	-1	-19%	-8
COc1ccc(NC(=O)CO/N=C(\C)c2cccs2)cc1	-14%	13	6%	-6
O=C(/C=C/c1c(Cl)nc2ccccn12)N1CCCCC1	8%	39*	43%	49
Cc1cccc(NNC(=O)C(=O)NNc2cccc(C)c2)c1	-5%	14	-11%	24
Cc1ccc(C(=O)Nc2ccc3c(c2)CCC3)cc1S(=O)(=O)N1CCOCC1	9%	34*	23%	98*
Cc1c(C(=O)N2CCC(C)CC2)c(S(=O)(=O)Nc2cccc(C#N)c2)c(C)n1C	-3%	nt	53%	nt
Cc1ccc(CSc2nnc(SCC(=O)N/N=C/C=C/c3ccccc3[N+](=O)[O-])s2)cc1	2%	21*	0%	48*
CC(C)c1ccc(NC(=O)COc2nncc3ccccc23)cc1	-12%	24*	21%	43*
Cc1cc(C)cc(OC(=O)c2snnc2C)c1	-13%	nt	8%	nt
O=C1c2ccccc2CN1CCSC(=S)N1CCSCC1	4%	48*	nt	157*
Cc1cccc[n+]1C1C(c2ccccc2)C(C#N)=C(C(=C=[N-])C#N)NC1(O)C1CC1 (centres undefined)	5.6µM*	1	-4%	-10
CC(C)[C@@]1(NC(=O)[C@@H]2C[C@@H]3c4cccc5[nH]cc(c45)C[C@H]3N(C)C2)O[C@@]2(O)[C@@H]3CCCN3C(=O)[C@H](Cc3ccccc3)N2C1=O	-14%	-2	0%	-3
SMILES	Sm TGR inh	CHX counter	FMDV inh	Shiga toxin inh
COc1ccc(CCNC(=O)CC(NS(=O)(=O)c2ccc(NC(C)=O)cc2)C(C)C)cc1OC (centres undefined)	-14%	-1	2%	-8
Cc1cccc(-n2ncc3c(NC4CCCCC4)ncnc32)c1	4%	46*	-32%	75*
CCN(CC)c1ccc(NC(=O)c2cc(C)nc3c2c(C)nn3-c2ccc(C)cc2)c(C)c1	-12%	nt	-22%	nt
COc1cc(/C=N/Nc2nc3ccccc3o2)cc(OC)c1O	-11%	25	30%	42
CC(C)N(C(=S)NC1CC2CCC1C2)c1ccccc1 (centres undefined)	0%	-2	22%	-15
CCOc1ccc(C(=O)Nc2ccc3oc(-c4cccnc4)nc3c2)cc1	-2%	nt	-19%	nt
CC(NC(=O)CCl)c1ccc(Cl)c(Cl)c1 (centres undefined)	16µM*	1	0%	-2
CC(NC(=O)COC(=O)/C=C/c1ccco1)c1ccccc1 (centres undefined)	28µM*	-5	10%	9
C/C(=N/OCC(=O)Nc1ccccc1)c1cccs1	11%	27*	7%	60*
